# An excerpt weighted towards active compounds, which were near 2.9% of everything screened.
# KLK7 zymogen act = proKLK7 (human) activation, primary screen; 370,000 tested, 0.9% active; purified proKLK7, EDANS-DABCYL substrate fluorescence; 100% is mature enzyme control, 0% vehicle; activation, % at 7 µM; P49862;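 active means activation above the mean of all tested compounds plus 3 SD, computed per campaign excluding outliers beyond control limits, cut at about 13% in these data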
# ADAM10 inh = inhibits human ADAM10 | O14672 | recombinant ADAM10, EDANS/DABCYL FRET peptide cleavage, 3 h | inhibition, % at 7 µM | 370,000 tested, 0.62% active | AID 720582;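 active means inhibition above a per-campaign cutoff equal to the mean of compounds falling between control-based bounds plus 3 SD, cut at about 20% in these data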;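 further: 0% = DMSO wells while the 100% control is not disclosed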
# ADAM17 inh = inhibitors of human ADAM17. recombinant ADAM17, EDANS/DABCYL FRET peptide cleavage. 370,000 tested, 0.83% active. P78536. AID 720648. inhibition, % at 6.95 µM;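 active means inhibition above the mean of compounds lying between control limits plus 3 SD, set per campaign, cut at about 8.5% in these data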;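 further: 0% = DMSO-only wells as the low control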
# Target sequence (P78536 215-824 limits assumed): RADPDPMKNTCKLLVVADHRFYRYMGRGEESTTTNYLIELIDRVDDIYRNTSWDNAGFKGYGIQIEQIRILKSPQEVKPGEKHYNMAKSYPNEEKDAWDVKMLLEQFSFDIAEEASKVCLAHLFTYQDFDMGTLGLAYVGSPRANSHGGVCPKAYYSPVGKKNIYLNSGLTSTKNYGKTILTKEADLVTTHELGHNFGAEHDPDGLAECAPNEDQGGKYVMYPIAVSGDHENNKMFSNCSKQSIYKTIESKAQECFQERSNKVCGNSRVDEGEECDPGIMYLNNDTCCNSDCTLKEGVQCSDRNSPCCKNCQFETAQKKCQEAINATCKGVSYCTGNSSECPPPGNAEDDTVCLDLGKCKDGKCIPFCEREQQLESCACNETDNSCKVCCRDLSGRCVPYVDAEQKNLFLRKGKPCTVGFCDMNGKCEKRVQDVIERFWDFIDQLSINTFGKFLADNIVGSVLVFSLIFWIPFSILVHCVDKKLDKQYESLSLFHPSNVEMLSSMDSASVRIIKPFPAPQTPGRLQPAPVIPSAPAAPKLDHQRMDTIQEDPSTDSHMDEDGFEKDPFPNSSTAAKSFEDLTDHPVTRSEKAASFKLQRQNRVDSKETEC
# PLCg1 inh = blocks human PLC-gamma1 enzyme activity. inhibition, % at 12.2 µM. 370,000 tested, 0.84% active. AID 720700. purified PLC-gamma1, fluorogenic substrate, fluorescence; in the data active means inhibition above about 9.5%
# PLCb3 inh = PLC-beta3 (human) inhibition, primary screen. Q01970. 370,000 tested, 0.18% active. Purified PLC-beta3, fluorogenic substrate, fluorescence. AID 720704. inhibition, % at 12.2 µM; in the data active means inhibition above about 11%;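 further: 0% = median of compound wells on plate and 100% = full blocker control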
# KLK7 act conf = proKLK7 activation, confirmation. shares compounds with KLK7 zymogen act. purified proKLK7, EDANS-DABCYL substrate fluorescence; scaled: vehicle 0, mature enzyme 100. activation, % at 7 µM. 3,200 tested, 68% active. AID 686949;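 active means activation, as change over the incubation, above the mean of all tested compounds plus 3 SD, cut at about 13% in these data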
# EDANS interfere = counter-screen for kallikrein-7 activators: EDANS-DABCYL optical interference | shares compounds with KLK7 zymogen act | EDANS-DABCYL substrate fluorescence interference, no enzyme, 4 h; solvent 0%, active enzyme control 100% | activation, % at 7 µM | 3,200 tested, 80% active;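 active means activation above the all-compound mean plus 3 SD, ignoring values outside control-based bounds, cut at about 4.8% in these data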;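 further: value is the 4 h activation minus the activation read at time zero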
# EDANS interf = counter-screen for kallikrein-7 activators: EDANS-DABCYL interference, dose response | EC50, µM | AID 720493 | EDANS-DABCYL peptide fluorescence interference, no enzyme | 250 tested, 20% active | shares compounds with KLK7 zymogen act;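 active means compounds that raise the fluorescence signal in this interference counterscreen, with EC50 at or below 10 µM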;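 further: intact quenched peptide substrate alone read at 355 nm excitation and 520 nm emission; signal is fluorescence gain from T0 to T4 after four hours at room temperature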
# * marks the source's active call; other numbers are inactive results; i = inactive; . = no result shown.
SMILES,KLK7 zymogen act,ADAM10 inh,ADAM17 inh,PLCg1 inh,PLCb3 inh,KLK7 act conf,EDANS interfere,others
COc1ccc2c(c1)CNC2CS(=O)(=O)NCC(C)C (stereo not drawn),-3,-79,-22,-33,-44,.,.,
Cc1cccn2c(=O)c3cc(C#N)c(=NC(=O)c4ccccc4)n(Cc4ccco4)c3nc12,45*,i,i,i,i,27*,17*,EDANS interf=7.8*
CN(C(=O)CNC(=O)c1ccccc1OCC(=O)Nc1ccc(Br)cc1)c1ccccc1,0,10,6,2,4,.,.,
COCC(=O)N(C)c1nnc(-c2cnc(C)cn2)s1,17*,-15,-8,-13,-17,70*,81*,
CC1CN(c2oc(-c3cccs3)nc2C#N)CC(C)O1 (stereo not drawn),10,i,i,-216,-276,.,.,
CC(=O)Nc1nc2ncccn2c1-c1ccc(F)c(F)c1,21*,i,-367,i,i,27*,26*,
CC1=C(C(=O)OCC2CCCO2)C(c2ccncc2)C2=C(CC(C)(C)CC2=O)N1 (stereo not drawn),13*,-487,-163,-295,-357,21*,29*,
Cc1cc(C)c2c(N)c(C(=O)NN3CC(=O)N(c4ccccc4)CC3=O)sc2n1,109*,i,-288,i,i,32*,38*,
O=C(NNC(=O)C12CC3CC(CC(C3)C1)C2)c1ccccn1,0,4,-7,-1,0,.,.,
CC(=O)OC[C@H]1O[C@@H](Oc2cc3ccc(=O)oc3cc2OC(C)=O)[C@H](OC(C)=O)[C@@H](OC(C)=O)[C@@H]1OC(C)=O,80*,i,i,i,i,79*,78*,
Cc1nc2nc(-c3ccc(F)cc3)cn2nc1C,67*,i,i,i,i,69*,59*,
COc1ccc(-c2coc3cc(OC(C)=O)ccc3c2=S)cc1,51*,-265,-79,-234,-300,93*,77*,
Cc1ccc(Cc2c(-c3ccc(Cl)cc3)nc3c(C)cc(Br)cn23)cc1,0,2,0,1,1,.,.,
Cc1ccccc1-c1ccc2c(c1)[C@@H]1C[C@H](N(C)CC3CCCCC3)[C@H]([C@H](C)O)CN1CC2,13*,-77,-19,-84,-106,6,7.1*,
O=C(Nc1nc2ncccn2c1-c1ccc(F)c(F)c1)C1CC1,18*,i,-236,i,i,20*,24*,
O=C1C(C2=NC(c3ccccn3)C3C(=O)N(c4ccccc4)C(=O)C23)=C(O)c2ccccc21 (stereo not drawn),24*,7,5,4,0,-25,-23,
CC(C)CC(=O)c1c[nH]c(C(=O)NCC2CCCO2)c1 (stereo not drawn),0,9,-3,3,-1,.,.,
CNC(=O)OCc1cocc1COC(=O)NC,42*,1,1,5,6,0,0,
CN(Cc1ccc(F)cc1)C(=O)c1ccc(NS(=O)(=O)c2ccc3[nH]c(=O)[nH]c3c2)cc1,1,-4,-2,0,0,.,.,
Cc1ccc(-c2cn3nc(C)c(C)nc3n2)cc1,55*,i,i,i,i,59*,56*,
Cc1ccccc1-n1nc(C)c2cc(C(=O)N3CCOCC3)sc21,1,3,-1,1,-1,.,.,
CCCN1C(=O)c2ccccc2NC1c1ccc(Cl)cc1 (stereo not drawn),16*,i,-333,-313,-385,6,7.0*,
Fc1cccc(CSc2ncnc3c2oc2ccccc23)c1,0,7,2,8,6,.,.,
COc1ccc(/C=C/C(O)=C2/C(=O)N(C)C3(C)CC2c2ccccc2O3)cc1 (stereo not drawn),0,2,1,-16,-16,.,.,
C[C@H]1C(c2ccc(F)cc2)=NN(c2ccccc2)[C@@H]1CO,23*,i,-478,i,i,-13,-26,
SMILES,KLK7 zymogen act,ADAM10 inh,ADAM17 inh,PLCg1 inh,PLCb3 inh,KLK7 act conf,EDANS interfere,others
CCOc1ccc(N(CC(=O)Nc2c(C)n(C)n(-c3ccccc3)c2=O)S(=O)(=O)c2cccc3cccnc23)cc1,0,-14,-2,9,3,.,.,
Cc1cc(=O)oc2cc(OC(=O)CCCCCN3C(=O)c4ccccc4C3=O)ccc12,63*,i,-390,-289,-338,405*,336*,
O=C(Nc1ccccc1F)c1cc2c(s1)-c1ccccc1S(=O)(=O)C2,89*,-96,-32,-35,-70,60*,93*,
CCc1c(C)c(C#N)c2nc3ccccc3n2c1NCC1CCCO1 (stereo not drawn),2,-67,-21,-144,-177,.,.,
O=[N+]([O-])c1ccc(O)c(C=Nc2ccc3nc(-c4ccccc4)[nH]c3c2)c1,65*,i,i,i,i,57*,63*,
CNC(=S)NNC(=O)c1sc2cc(C(F)(F)F)cnc2c1-c1cccnc1,14*,-417,-140,-84,-108,16*,22*,
CCOCC(=O)Nc1nc2ccc(C)cc2s1,0,5,-3,6,3,.,.,
CCN(CC)C(=O)COc1ccc2oc(-c3ccco3)cc(=O)c2c1,28*,i,i,i,i,52*,55*,
CCOC(=O)N1CCN(C(=O)Nc2ccc3nc(C)c(C)nc3c2)CC1,16*,i,-196,-441,i,39*,33*,
COC(=O)[C@]12C[C@H](CC(=O)N3CCOCC3)C(=O)N(Cc3ccccc3)C1=C[C@H](C(C)C)O[C@@H]2C1CC1,0,-1,-2,1,5,.,.,
COc1ccc(-n2c(SCC(=O)Nc3cc(C)c(NC(=O)c4ccccc4)cc3OC)nnc2-c2ccccc2F)cc1,-2,11,7,-2,-8,.,.,
Cc1ccc2c(CN3CCCCC3)cc(=O)oc2c1C,0,0,-3,-8,-9,.,.,
COc1cccc(N)c1,0,-9,0,4,5,.,.,
CC(C)CC1C(=O)N(Cc2cn(CCC3OCCCO3)nn2)CCS(=O)(=O)N1Cc1ccc(-c2ccc(Cl)cc2)cc1 (stereo not drawn),0,-17,2,0,3,.,.,
